High-throughput results deposited in PubChem BioAssay by National Center for Advancing Translational Sciences (NCATS).
Hits are enriched below; roughly 5.7% of the tested compounds scored in any of these assays.
GLP1R ag: agonists of human GLP-1 receptor. HEK293 GLP-1R CRE-luciferase, luminescence, 4-6 h; cells express a hypersensitive GLP-1R form. 0.007% of 380,000 active. Potency, µM (titrated, usually from 45.6 µM), for inactives: at the top dose activation, most hits filed as activators. AID 624172. P43220; also: potency is read from the fitted curve at half-maximal effect; % of control where 0% means no effect
DRD3 antagonist: antagonists of human D3 dopamine receptor; AID 652054; D3R cells, DiscoveRx beta-arrestin luminescence, antagonist mode; hits give low values; max response, negative = inhibition, %; 2.5% of 360,000 active; P35462; in the data active = max response below about -50%; inconclusive = no clear call, values can overlap the other calls; also: % is scaled to controls: 0 for no effect and ±100 for the full control effect
Target sequence (P35462 whole entry, looked up): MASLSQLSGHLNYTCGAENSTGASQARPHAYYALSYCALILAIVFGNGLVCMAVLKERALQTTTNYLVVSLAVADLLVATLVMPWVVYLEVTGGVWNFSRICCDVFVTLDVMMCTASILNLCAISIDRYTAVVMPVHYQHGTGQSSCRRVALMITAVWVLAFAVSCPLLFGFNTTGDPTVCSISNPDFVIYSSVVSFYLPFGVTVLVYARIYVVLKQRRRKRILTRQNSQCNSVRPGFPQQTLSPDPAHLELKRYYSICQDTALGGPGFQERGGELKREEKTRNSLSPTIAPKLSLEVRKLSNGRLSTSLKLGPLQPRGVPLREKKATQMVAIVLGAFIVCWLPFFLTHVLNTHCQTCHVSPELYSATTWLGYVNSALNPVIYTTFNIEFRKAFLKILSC
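Cells expressing the human receptor were seeded at 1500 cells/well, incubated overnight at 37 degrees C in 5% CO2, then exposed to library compounds with dopamine controls for 90 minutes at 37 degrees C before luminescent detection.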
HEK293 tox: cytotoxicity in counter-screen for GLP-1R inverse agonists; HEK293 cAMP-luciferase reporter cells, luminescence, 24 h; Potency, µM (series often up to 38.3 µM), for inactives: at the top dose activity change, negative = inhibition, usual class: inhibitors; 0.13% of 410,000 active;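 also: loss of luciferase light is scored as toxicity; potency is read from the fitted curve at half-maximal effect; % is scaled to controls: 0 for no effect and ±100 for the full control effect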
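Seeding density was 200 cells/uL; after overnight-length (12 h) culture, 23 nL compounds went on for 24 h at 37 °C. Readout used a luciferase detection reagent, luminescence taken after 12 min at room temperature.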
GLP1R inv ag: GLP-1 receptor (human) inverse agonism | Potency, µM (series often up to 38.3 µM), inactives show top-dose activity change, negative = inhibition, hits mostly inhibitors | HEK293 GLP-1R CRE-luciferase, luminescence, 24 h; GLP-1R form is constitutively active | 1.6% of 410,000 active | AID 624417; also: potency is read from the fitted curve at half-maximal effect; % is scaled to controls: 0 for no effect and ±100 for the full control effect; nearly all actives have a fitted effect of over 55% in size
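Inverse agonists were sought by their lowering of basal cAMP reporter luciferase output in HEK293 cells stably carrying constitutively active human GLP-1R, after 24 h compound treatment.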
DRD3 agonist: D3 dopamine receptor (human) agonism; P35462; D3R DiscoveRx beta-arrestin cells, luminescence, 90 min; max activation, %; 0.58% of 410,000 active; AID 652048; in the data active = max activation above about 30%; also: 0% is about no effect
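Cells at 1500/well, incubated overnight, then treated with pinned compounds (dopamine as control) for 90 min at 37 degrees C. DiscoveRx reagent added for 30 - 60 minutes at room temperature; luminescence read.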
ClpP mod: qHTS Assay for Activators of ClpP | AID 651965, 2013 | Potency, µM (highest dose often 57.5 µM), for inactives: top-dose activity change, negative = active | purified B. subtilis ClpP, FRET peptide cleavage, 20 min | 1.9% of 340,000 active | ATP-dependent Clp protease proteolytic subunit (Bacillus subtilis (strain 168)), P80244; active = well fitted falling curve with a large enough effect; inconclusive = small, poorly fitted or top-dose-only effect; inactive = no such curve, though single readings can be large or run the other way; also: potency is read from the fitted curve at half-maximal effect; the source files actives as falling curves though it sought activators and does not explain the sign; nearly all actives have a fitted effect of over 65% in size
Target sequence (P80244 whole entry, looked up): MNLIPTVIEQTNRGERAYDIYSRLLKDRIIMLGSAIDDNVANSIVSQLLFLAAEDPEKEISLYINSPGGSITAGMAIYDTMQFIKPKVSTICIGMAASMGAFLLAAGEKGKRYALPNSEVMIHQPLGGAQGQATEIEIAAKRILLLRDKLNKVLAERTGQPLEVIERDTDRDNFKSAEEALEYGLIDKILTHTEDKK
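ClpP 10 microg/mL final, pH 8 Tris/KCl buffer with BSA, glycerol, Tween-20; compound pinned in; FRET-FV substrate; RT 20 min; Ex320/Em430; ΔFRET vs ADEP 5.8 microM, DMSO, no enzyme.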
* = called active by the depositor; i = inactive; ? = inconclusive; . = no result shown; ! = not confirmed by another sample. Unless noted, calls follow the shape of the dose curve; as a rule, active = well fitted curve in the direction sought with a large enough effect; inconclusive = small, poorly fitted or top-dose-only effect, or another doubt; inactive = no such curve, though single readings can be large; an effect the other way counts as inactive or inconclusive.

SMILES	GLP1R ag	DRD3 antagonist	HEK293 tox	GLP1R inv ag	DRD3 agonist	ClpP mod
COc1ccc(C2=NN(CCC(=O)NCCc3ccccc3)C(=O)CC2)cc1	.	.	11%	14%	-8	?
O=C(NCCCn1ccnc1)Nc1cccc2ccccc12	-4%	19	8%	4%	-25	32µM*
COc1ccc(CN(Cc2ccccc2)C(=O)CN2CCN(C)CC2)cc1COc1ccc(NC(C)=O)cc1	.	.	.	.	.	-1%
Cc1nn(C)c2c1c(C(F)(F)F)cc(=O)n2C(C)C(=O)NCCc1ccccc1 (centres undefined)	.	.	3%	-33%	-9	4%
COc1ccc2c(c1)CCc1c(C(=O)N3CCOCC3)noc1-2	-2%	-27	-21%	?	10	-2%
CC1(C)Cc2c(cnn2-c2ccccc2)-c2c1c1ccccc1n2CC(O)CCl (centres undefined)	-6%	23	1%	?	5	22µM*
Cc1ccc(C)c(OCCCN2CCNCC2)c1	-4%	2	23%	?	-1	2%
CCOC(=O)/C(=C\c1ccc(OC(F)F)cc1)C1=Nn2c(nnc2-c2ccc(Cl)cc2)SC1	-18%	-90*	-13%	?	-9	-1%
O=C(NCCC1=CCCCC1)C1CCN(C(=O)c2ccc(Cl)cc2)CC1	20%	-131*	-22%	?	7	0%
CCCn1nc(Oc2nc(SC)nc(N(C)C)n2)ccc1=O	-1%	26	0%	6%	2	25µM*
COc1ccc(C(=O)OCC(N)=O)cc1[N+](=O)[O-]	4%	0	6%	21%	-7	28µM*
Cc1cc2nn(-c3ccccc3)nc2cc1NC(=O)COc1ccc(Cl)cc1	.	.	-1%	15%	1	-11%
COc1ccc(S(=O)(=O)NCCSCc2cccc(C)c2)cc1Br	8%	0	-1%	11µM*	-4	0%
COc1ccc(NC(=O)CN2CCC(C(N)=O)CC2)cc1	-16%	-5	8%	0%	2	-2%
COc1ccc(NC(=O)CCN2CCCCCC2)c(OC)c1	6%	-55*	-23%	-1%	-24	-1%
COc1ccc(C(=O)OCCN2CCCCC2)cc1	8%	-78*	-12%	3%	-11	.
COCCN1C(=O)COc2ccccc2C1C(=O)NCc1ccccc1 (centres undefined)	0%	18	4%	6%	6	0%
Cc1ccc(NC(=S)NC(NC(=O)c2ccccc2C)C(Cl)(Cl)Cl)c(C)c1 (centres undefined)	-9%	8	?	5.6µM*	-6	3%
Cc1cc([N+](=O)[O-])ccc1NC(=S)NC(=O)C(c1ccccc1)c1ccccc1	-5%	?	?	10µM*	-20	-10%
OC(CNCCC1C=Nc2ccccc21)Cn1c2ccc(Cl)cc2c2cc(Cl)ccc21 (centres undefined)	-21%	20	?	?	19	28µM*
C=C1C(=O)c2sccc2C(c2ccc(OC)c(OC)c2)C1COC(C)=O (centres undefined)	-16%	-116*	-21%	?	-32	-4%
O=C1NC2(C=Cc3c(ccc4ccccc34)O2)Oc2ccccc21 (centres undefined)	6%	-51*	?	?	-4	?
Cc1ccc(-n2c(Cc3ccccc3)nnc2SCc2nc(-c3cccs3)no2)cc1	.	.	-6%	10µM*	-11	2%
CN1C(=O)CON=C1c1cccc2ccccc12	-8%	4	-4%	7%	-4	0%
c1ccc2c(c1)CCN(CCCNc1nc3ccccc3n3cnnc13)C2	2%	-109*	3%	23%	-20	-4%
SMILES	GLP1R ag	DRD3 antagonist	HEK293 tox	GLP1R inv ag	DRD3 agonist	ClpP mod
CC(C)N(CCn1cnc2c([nH]c3ccccc32)c1=O)C(C)C	-2%	-13	12%	-7%	-11	-11%
O=C1c2ccccc2C(=O)N1CSc1nnc(Nc2ccccc2F)s1	10%	-2	2%	0%	-11	28µM*
O=[N+]([O-])c1ccc(S(=O)(=O)N2CCN(c3nc(-c4cccs4)nc4ccccc34)CC2)cc1	.	.	.	.	.	-2%
COc1nc(=O)n(C2CCCO2)cc1C (centres undefined)	-2%	15	60%	23%	3	-3%
CC(C)N1CCc2c(sc(N)c2C#N)C1	-3%	-23	-3%	6%	8	25µM*
O=C(NCc1ccc(F)cc1)C(=O)Nc1ccc2nc3n(c(=O)c2c1)CCCCC3	.	.	2%	10%	6	-1%
CCCCNc1oc(-c2ccc(COc3ccc(OC)cc3)o2)nc1C#N	.	.	0%	-29%	-5	28µM*
CN(c1nc2ccccc2nc1Cl)S(=O)(=O)c1ccccc1	13%	-29	-7%	10µM*	0	.
O=C(Nc1ccccc1F)c1ccc(CN2CCc3ccccc3C2)cc1	7%	0	4%	?	-12	-1%
c1ccc(C2CC(c3cccs3)=NN2c2ccccc2)cc1 (centres undefined)	0%	4	i	10µM*	-2	4%
Cc1cc(O)c(NC(=S)NC(=O)c2ccc(-c3ccc(Cl)cc3)o2)cc1C	-30%	-76*	13%	?	-32	?
COc1ccc(CNC(=O)c2c(C)oc3c2C(=O)c2ccccc2C3=O)cc1	-2%	-72*	-16%	-15%	-7	0%
CC(C)N1CC(=O)N2CSCC2C1=O (centres undefined)	1%	-16	0%	33%	-3	0%
COc1ccc2sc(-c3ccc(N(C)C)cc3)c(C#Cc3cncn3C)c2c1	-2%	234	106%	-26%	83*	4%
COc1cc2c(-c3cc(Br)ccc3O)nc3c(c(C)nn3-c3ccccc3)c2cc1OC	.	.	0%	-4%	1	?
CC(=O)Nc1cc(C(=O)OCC(=O)c2ccc(Cl)cc2Cl)ccc1C	-6%	2	-16%	9%	18	0%
CCOc1cc(C(=O)N2CCN(C/C=C/c3ccccc3)CC2)cc(OCC)c1OCC	-1%	16	?	-3%	4	0%
